± gives the standard deviation of the averaged measurements.
How the values were obtained:
Experiment in all cases: cell viability (% of vehicle); higher = less cytotoxic
Conditions in all cases: 10 µM; 72 h
HCI01 = system: HCI01 (cells of a triple-negative basal-like breast cancer xenograft)
HCI03 = system: HCI03 (cells of an ER-positive luminal breast cancer xenograft)
HCI09 = system: HCI09 (cells of a triple-negative luminal androgen receptor type breast cancer xenograft)
HCI11 = system: HCI11 (cells of an ER-positive luminal breast cancer xenograft)
HCI13 = system: HCI13 (cells of an ER-positive luminal breast cancer xenograft)
HCI16 = system: HCI16 (cells of a triple-negative basal-like breast cancer xenograft)
UCD52 = system: UCD52 (cells of a triple-negative basal-like breast cancer xenograft)
WHIM2 = system: WHIM2 (cells of a triple-negative basal-like breast cancer xenograft)
WHIM30 = system: WHIM30 (cells of a triple-negative basal-like breast cancer xenograft)
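Further: PDX cells carrying CMV promoter-driven luciferase, viability read as total photon flux per second by IVIS imaging following D-luciferin, vehicle control 0.1% DMSO.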

SMILES	cell viability (HCI01)	cell viability (HCI03)	cell viability (HCI09)	cell viability (HCI11)	cell viability (HCI13)	cell viability (HCI16)	cell viability (UCD52)	cell viability (WHIM2)	cell viability (WHIM30)
CN(C)CCC(c1ccc(Br)cc1)c1ccccn1.O=C(O)C=CC(=O)O (centres undefined) [Brompheniramine hydrogen maleate]	119 ± 19	117	103 ± 1.9	99.5	142 ± 4.6	118	74.9 ± 2.3	97.9 ± 3.3	113.4 ± 1.1
CCC1OC(=O)CC(O)C(C)C(OC2OC(C)C(O)C(N(C)C)C2O)C(CCN2CC(C)CC(C)C2)CC(C)C(=O)C=CC(C)=CC1COC1OC(C)C(O)C(OC)C1OC (centres undefined) [Tilmicosin]	89.4 ± 32	116	82 ± 4.8	80.9	99.5 ± 6.4	102	77.7 ± 9.9	84.1 ± 3.9	97 ± 10
Cc1cc(NS(=O)(=O)c2ccc(N)cc2)no1 [Sulfamethoxazole]	115 ± 29	127	107 ± 30	95.4	120 ± 1.2	154	99.6 ± 4.2	117.5 ± 0.64	196 ± 4
CN(C)C(=N)N=C(N)N.Cl [Metformin HCl]	100 ± 14	123	92.5 ± 13	86.2	102 ± 6.9	117	82.2 ± 4.7	91.7 ± 3.1	136 ± 14
O=C(O)CCNC(=O)c1ccc(/N=N/c2ccc(O)c(C(=O)O)c2)cc1 [Balsalazide]	96.3 ± 18	120	87.6 ± 1.2	91.1	120 ± 6.3	114	93.5 ± 10	98.8 ± 15	110 ± 6.1
COC(=O)C1=COC(OC2OC(CO)C(O)C(O)C2O)C2C(CO)=CCC12 (centres undefined) [Geniposide]	104 ± 24	158	104 ± 21	98.3	95.3 ± 7.7	116	116 ± 1.3	83.6 ± 4.8	96.53 ± 0.79
CN(C)CCCN1c2ccccc2Sc2ccc(Cl)cc21.Cl [Chlorpromazine HCl]	137 ± 40	98.9	68.1 ± 7.8	76.5	84.7 ± 3.1	122	51.4 ± 5.5	47.8 ± 7.8	104 ± 2.1
Cl.NC(N)=NC(=O)c1nc(Cl)c(N)nc1N.O.O [Amiloride HCl dihydrate]	99.2 ± 7.3	102	121 ± 1.5	89.4	102 ± 8.4	115	96.35 ± 0.8	86 ± 16	114 ± 8.2
Cc1cccc(N(C)C(=S)Oc2ccc3ccccc3c2)c1 [Tolnaftate]	113 ± 28	140	72.7 ± 30	95.2	96.2 ± 8.2	108	71.2 ± 2.5	91.6 ± 8.1	131 ± 9.2
CCCCCCOC(=O)N=C(N)c1ccc(NCc2nc3cc(C(=O)N(CCC(=O)OCC)c4ccccn4)ccc3n2C)cc1.CS(=O)(=O)O [Dabigatran etexilate mesylate]	98.8 ± 8.5	126	81.5 ± 8.2	99.4	106 ± 23	94.6	98.4 ± 9	63.2 ± 3.8	104 ± 5.8
CC(=O)c1c(C)c2cnc(Nc3ccc(N4CCNCC4)cn3)nc2n(C2CCCC2)c1=O.Cl	134 ± 73	141	86.1 ± 9.9	152	110 ± 31	114	82.86 ± 0.55	88.8 ± 7.7	132 ± 6.1
O=C1NC([O-])=NC1(c1ccccc1)c1ccccc1.[Na+] [Phenytoin sodium]	97.2 ± 10	142	96.6 ± 14	101	104 ± 9.4	114	91.6 ± 8.2	105 ± 7.8	118 ± 8.7
CC(=O)Oc1cc(C(F)(F)F)ccc1C(=O)O [Triflusal]	108 ± 22	129	97 ± 13	101	107 ± 1.9	98.4	76 ± 3.1	107 ± 17	85.4 ± 4.2
CCCOc1ccc(C(=O)OCCN(CC)CC)cc1N.Cl [Proparacaine HCl]	99.6 ± 12	165	91 ± 17	91.9	111 ± 5.8	109	102 ± 11	97.1 ± 7.6	114 ± 13
C=CC1=C(C(=O)O)N2C(=O)C(NC(=O)C(=NO)c3csc(N)n3)C2SC1 (centres undefined) [Cefdinir]	96.2 ± 11	138	107 ± 6.3	120	130 ± 4.8	121	96.6 ± 12	98.1 ± 22	114 ± 8
COC(=O)C1C2CC3c4[nH]c5cc(OC)ccc5c4CCN3CC2CC(OC(=O)c2cc(OC)c(OC)c(OC)c2)C1OC (centres undefined) [Reserpine]	123 ± 29	112	92.8 ± 4.8	89	129 ± 10	132	105 ± 1.3	88.36 ± 0.5	109 ± 7.1
CC[N+](CC)(CC)CCOc1cccc(OCC[N+](CC)(CC)CC)c1OCC[N+](CC)(CC)CC.[I-].[I-].[I-] [Gallamine Triethiodide]	107 ± 9.8	118	94.6 ± 20	88.1	107 ± 8.3	92.6	98 ± 6.3	118 ± 6.2	79.5 ± 6.1
COc1ccccc1N1CCN(CC(O)COc2cccc3ccccc23)CC1 (centres undefined) [Naftopidil]	116 ± 8.4	84.3	87.2 ± 14	107	103 ± 19	108	67.4 ± 2.8	89.8 ± 24	104 ± 12
CC(C)(C)NC(=O)NC(C(=O)N1CC2C(C1C(=O)NC(CC1CCC1)C(=O)C(N)=O)C2(C)C)C(C)(C)C (centres undefined) [Boceprevir]	100 ± 19	83.8	87.2 ± 6.2	101	72.5 ± 1.2	65.1	80.1 ± 16	80.7 ± 15	85.1 ± 8.9
CC(C(=O)O)c1ccc2c(c1)CC(=O)c1ccccc1S2 (centres undefined) [Zaltoprofen]	124 ± 32	120	95.5 ± 26	103	134 ± 6.7	112	77.9 ± 11	98 ± 13	82.8 ± 5.6
FC(F)(F)c1ccc(CNc2ccc(Cc3c[nH]c4ncc(Cl)cc34)cn2)cn1 [Pexidartinib (PLX3397)]	100 ± 1.4	139	73.6 ± 3.9	91.3	96.9 ± 7.1	116	97.4 ± 16	96.5 ± 8.4	86 ± 11

From the supplement of paper PMC6992640
